Screening results: PubChem, National Center for Advancing Translational Sciences (NCATS)
Cycloheximide cs: counter-screen for Shiga toxin inhibitors: cycloheximide protein synthesis inhibition; max response, %; AID 2314; cell reporter, cycloheximide protein synthesis inhibition counterscreen; 300,000 tested, 12% active; in the data active = max response mostly above about 13%, no sharp cut-off; inactive = mostly below about 14%; note: read at 38.3 µM for the half of the compounds with a filed dose; 0% is about no effect
Pf growth 48h: P. falciparum growth inhibition at 48 hours (one generation). P. falciparum luciferase growth in erythrocytes, 48 h. Potency, µM (series often up to 28.7 µM), for inactives: at the highest dose activity change, negative = inhibition, actives largely listed as inhibitors. 310,000 tested, 5.9% active; note: potency is the fitted concentration of half-maximal effect; % is set by controls: 0 for no effect and ±100 for the full control effect
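Erythrocytes infected with P. falciparum carrying an integrated firefly luciferase reporter (2% hematocrit, 0.1% parasitemia final) were exposed to compounds in RPMI 1640 with 0.5% Albumax at 37 C, 5% CO2. Growth inhibition was scored as reduced luminescence.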
Pf growth 96h: P. falciparum growth inhibition at 96 hours. P. falciparum luciferase reporter growth, 96 h. Potency, µM (doses to about 28.7 µM), for inactives: at the top dose activity change, negative = inhibition, usual class: inhibitors. 320,000 tested, 6.9% active. AID 504834; note: potency is the fitted concentration of half-maximal effect; % is set by controls: 0 for no effect and ±100 for the full control effect
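Two-generation exposure (96 h) targets delayed-death phenotype. Reporter parasites carrying integrated firefly luciferase, in red cells at 2% hematocrit and 0.05% parasitemia final, kept at 37 C, 5% CO2; luminescence loss indicates inhibition.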
Shiga inhibitor: inhibitors of Shiga toxin in Vero cells | Vero cells, Shiga toxin protein synthesis inhibition reporter | inhibition, % at 38.7 µM | 290,000 tested, 9.2% active | AID 2315; in the data active = inhibition mostly above about 28%, no sharp cut-off; inactive = mostly below about 43%; note: 0% is about no effect
Active calls of the source: *; ? = inconclusive; . = not tested or not shown; ! = repeats disagree. Sampled rows, rich in hits. Any-hit rate of the full collection: about 21%. Unless noted, calls come from the whole dose curve; as a rule, active = well fitted inhibition curve with a large enough effect; inconclusive = small, poorly fitted or top-dose-only effect, or another doubt; inactive = no such curve, though single readings can be large or run the other way.

SMILES	Cycloheximide cs	Pf growth 48h	Pf growth 96h	Shiga inhibitor
O=C(c1cc(-c2ccc3c(c2)OCO3)on1)N1CCCCC1	25*	202%	13µM*	55*
CC(C)(C)c1ccc(COc2ccsc2C(=O)O)cc1	21*	?	7%	35*
COC(=O)CC1(C(=O)OC)Oc2ccc(Br)cc2C(=O)N1c1cc(Cl)c(Cl)cc1Cl (stereo unspecified)	8	?	?	-3
CC1(C)CC2CC(C)(CN2S(=O)(=O)c2ccc(C(=O)Nc3ccc(S(=O)(=O)N4CCOCC4)cc3)cc2)C1 (stereo unspecified)	-2	10µM*	?	-7
CCC1CCc2sc(C(=O)NCC(c3ccccc3OC)N3CCCC3)cc2C1 (stereo unspecified)	.	10µM*	9.3µM*	.
COc1ccc(S(=O)(=O)NCC2(N3CCOCC3)CCCCC2)cc1OC	.	?	-9%	.
CCOCCCNC(=S)Nc1ccc2nc(N3CCCC3)cc(C)c2c1	-7	12µM*	-5%	-2
O=C(NCCCc1ccccc1)c1cccc([N+](=O)[O-])c1	22*	44%	-10%	34
CCN(CC)CCn1c(NS(=O)(=O)c2ccc(C)cc2)nc2ccccc21	.	-18%	10µM*	.
O=C(O)CC1S/C(=N/N=C/c2ccccn2)NC1=O (stereo unspecified)	2	5.2µM*	?	-4
O=C1CN(c2nc(-c3cccs3)nc3sc4c(c23)CCCC4)CCN1	35*	-22%	?	58*
COCn1c(-c2ccc(OC)c(OC)c2)nc2ccccc21	23	106%	-2%	54
Cc1ccc(-c2nnc(N)o2)cc1	14	19%	2%	30
COc1cccc(C(=O)NCC2CCCN2S(=O)(=O)c2cccs2)c1 (stereo unspecified)	.	?	-22%	.
CC(=O)Nc1ccc(NC(=O)C2CC(=O)N(Cc3ccccc3)C2)cc1 (stereo unspecified)	-1	18%	?	-7
Cc1ccccc1OCCC(=O)N1CCN(S(=O)(=O)c2ccc(Br)cc2)CC1	.	-19%	?	.
C/C(=N\NC(=O)CNC(=O)c1ccccc1F)c1ccco1	2	39%	?	-5
Cc1nc2c3cnn(-c4ccc(C)c(C)c4)c3ncn2n1	29*	72%	274%	70*
N/C(Cc1cccs1)=N\OC(=O)COc1ccc(Cl)cc1Cl	59*	.	0%	127*
COc1ccc(CCNc2ccc(C(CC(N)=O)NC(=O)c3cc(OC)ccc3OC)cc2[N+](=O)[O-])cc1 (stereo unspecified)	0	?	?	-7
C[C@@H](C(=O)NCCc1c[nH]c2ccccc12)[C@H]1C[C@]1(C)[C@H](NC(=O)OCc1ccccc1)c1ccccc1	-2	13µM*	9.3µM*	-13
COc1ccc(-c2coc3cc(OC)cc(OC)c3c2=O)cc1	34*	97%	129%	49*
Cc1ccccc1Cn1cc(NS(=O)(=O)c2cn(C)nc2C)cn1	-2	4%	21%	-31
COC(=O)c1ccc(NC(=S)Nc2ccc(O)cc2)cc1	5	6%	?	14
Cc1ccc(NS(=O)(=O)c2cccc([N+](=O)[O-])c2)nc1	5	?	12%	13
SMILES	Cycloheximide cs	Pf growth 48h	Pf growth 96h	Shiga inhibitor
COC(=O)[C@@]12CCCCN1[C@H](c1ccc(-c3ccccc3)cc1)[C@H]1C(=O)N(C)C(=O)[C@H]12	.	-19%	1%	.
Cc1cccc(/C=c2\s/c(=C\C(=O)C(C)(C)C)[nH]c2=O)c1	23*	?	2.1µM*	41
CC(OC(=O)c1cccc(-n2cnnn2)c1)C(=O)Nc1ccc(N(C)C)cc1 (stereo unspecified)	.	49%	21%	.
O=C(c1cccs1)N1CCN(Cc2ccccc2[N+](=O)[O-])CC1	-2	-7%	25%	11
C=CCOn1c(=O)c(-c2cc3ccccc3o2)[n+]([O-])c2ccccc21	38*	?	?	120*
C=CCNc1ncnc2sc(SC)nc12	-5	3%	2%	-4
COCCN(C(=O)COC(=O)c1nc(Cl)ccc1Cl)c1c(N)n(Cc2ccccc2)c(=O)[nH]c1=O	.	11%	57%	.
O=C(CSc1nc2ccccc2[nH]1)N1CCN(c2ccccc2)CC1	11	?	?	43
O=C(c1ccccc1Cl)N1N=C(c2cccs2)CC1c1cccc(O)c1 (stereo unspecified)	-2	?	?	-3
CC1(C)C2CC=C(/C=N/NC(=O)c3ccccc3O)C1C2 (stereo unspecified)	8	-20%	-24%	36*
